Results filed as inconclusive are left out. Entries that show only a call come without a potency. Activity calls are given as the source filed them. Calls follow the shape of the full dose curve.

Nucleoprotein (Lymphocytic choriomeningitis virus (strain Armstrong)), sequence (P09992 whole entry, looked up): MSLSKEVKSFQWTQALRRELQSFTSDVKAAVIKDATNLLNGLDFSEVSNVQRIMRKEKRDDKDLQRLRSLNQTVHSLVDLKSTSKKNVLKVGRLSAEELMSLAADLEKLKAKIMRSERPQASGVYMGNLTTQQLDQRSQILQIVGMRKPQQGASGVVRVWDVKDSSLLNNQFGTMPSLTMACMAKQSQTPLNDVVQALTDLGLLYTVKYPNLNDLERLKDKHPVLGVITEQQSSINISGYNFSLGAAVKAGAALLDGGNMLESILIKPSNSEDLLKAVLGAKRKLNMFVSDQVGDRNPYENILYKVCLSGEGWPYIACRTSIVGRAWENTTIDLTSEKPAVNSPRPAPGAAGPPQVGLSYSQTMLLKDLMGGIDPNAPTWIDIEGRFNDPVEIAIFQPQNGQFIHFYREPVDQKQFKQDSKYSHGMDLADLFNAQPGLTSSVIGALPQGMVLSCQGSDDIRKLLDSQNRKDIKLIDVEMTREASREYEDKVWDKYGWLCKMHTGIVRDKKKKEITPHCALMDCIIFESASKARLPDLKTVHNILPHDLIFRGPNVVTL

The test has as its target Nucleoprotein (Lymphocytic choriomeningitis virus (strain Armstrong)) (UniProt P09992). Description: qHTS for Inhibitors of the Functional Ribonucleoprotein Complex (vRNP) of Lymphocytic Choriomeningitis Arenaviruses (LCMV): LCMV Primary Screen - GLuc reporter signal (AID 1347086). Also: nearly all actives have a fitted effect of over 70% in size. To be noted: LCMV minigenome vRNP cell assay, Gaussia luciferase reporter; series mostly up to 57.5 µM.
For `CC(C)(C)c1ccc(C(=O)CCCN2CCC(OC(c3ccccc3)c3ccccc3)CC2)cc1`, the Potency result is “inactive”. For `CC(=O)OCC(=O)[C@@]1(O)CC[C@H]2[C@@H]3CCC4=CC(=O)C=C[C@]4(C)[C@H]3[C@@H](O)C[C@@]21C` the value was “inactive”. On to `C#CCN(C)CCCOc1ccc(Cl)cc1Cl`, for which the Potency result was “inactive”.

With `CCN(CC)CCOc1ccc(C(O)(Cc2ccc(Cl)cc2)c2ccc(C)cc2)cc1` (centres undefined), the Potency result is “inactive”. Next, `CCOC(=O)Nc1ccc(NCc2ccc(F)cc2)nc1N`: “inactive”; `O=C1C(CCS(=O)c2ccccc2)C(=O)N(c2ccccc2)N1c1ccccc1` (centres undefined): “inactive”. Consider `CN(C)CCCOc1nn(Cc2ccccc2)c2ccccc12`, for which the Potency result is “inactive”.

As for `CCCOC(C(=O)OC1CCN(C)CC1)(c1ccccc1)c1ccccc1`, the Potency entry was “inactive”. On to `O=C(O)CCC(=O)Nc1ccc(S(=O)(=O)Nc2nccs2)cc1`, for which the Potency result is “inactive”. `Nc1ccn(C2CO[C@H](CO)O2)c(=O)n1` (some centres undefined): the Potency entry is “inactive”. For the compound `COc1cc(NS(=O)(=O)c2ccc(N)cc2)ncn1`, the Potency entry was “inactive”. In the case of `O=C(NCCc1c[nH]c2ccccc12)c1cccnc1`, the Potency result is “inactive”. For `CCN(CC)C(=O)C1CN2CCc3cc(OC)c(OC)cc3C2CC1OC(C)=O` (centres undefined) the value was “inactive”. For `FC(F)(F)C(Cl)Br` (centres undefined), the Potency result was “inactive”.

For the compound `O=c1cc(CO)occ1O`, the Potency result was “inactive”. For `CC1CC(=O)NN=C1c1ccc(NCC(C)(C)NCC(O)COc2cc(Cl)ccc2C#N)cc1` (centres undefined), the Potency entry was “inactive”. Consider `CS(=O)(=O)c1ccc(-c2cn3ccccc3n2)cc1`, for which the Potency entry is “inactive”. For the compound `O=c1[nH]c2ccccc2n1CCCN1CCN(C(c2ccccc2)c2ccccc2)CC1`, the Potency result is “inactive”. For `O=C(O)c1cn(C2CC2)c2cc(Cl)c(F)cc2c1=O`, the Potency entry is “inactive”. Regarding `Cc1cc(C2CCCCC2)n(O)c(=O)c1`, the Potency entry was “inactive”.

Consider `CC(CC1c2ccccc2CCc2ccccc21)CN(C)C` (centres undefined), for which the Potency result is “inactive”.

In the case of `Nc1cc(C(F)(F)F)ccc1S`, the Potency result is “inactive”. For the compound `CC(=O)Oc1c(C)c(C)c2c(c1C)CC[C@@](C)(CCC[C@H](C)CCC[C@H](C)CCCC(C)C)O2`, the Potency entry was “inactive”. Consider `CN1C[C@H](C(=O)N[C@]2(C)O[C@@]3(O)[C@@H]4CCCN4C(=O)[C@H](Cc4ccccc4)N3C2=O)C[C@@H]2c3cccc4[nH]cc(c34)C[C@H]21`, for which the Potency result is “inactive”. Next, `O=C1NC2CCCCN2C12CCN(CCCN1c3ccccc3CCc3ccc(Cl)cc31)CC2` (centres undefined): “inactive”. For the compound `NC(N)=N/N=C/c1c(Cl)cccc1Cl`, the Potency result was “inactive”. For `Nc1ccc(N=Nc2ccccc2)c(N)n1`, the Potency result was “inactive”. Turning to `O=C(O)CNC(=O)c1ccccc1I`, the Potency result is “inactive”. On to `Nc1ccn([C@H]2CC[C@@H](CO)O2)c(=O)n1`, for which the Potency result is “inactive”.

`CCOC(=O)C(=O)CCc1ccccc1`: the Potency entry was “inactive”. For the compound `CC(C)(C)c1ccc(C(=O)CCCCl)cc1`, the Potency result was “inactive”. For `C[C@]12C=CC(=O)C=C1CC[C@H]1[C@@H]3C[C@@H](O)[C@](O)(C(=O)CO)[C@@]3(C)C[C@H](O)[C@@]12F`, the Potency result is “inactive”. On to `Cc1cc2c(OCC(CNC(C)(C)C)OC(=O)c3ccccc3)cccc2[nH]1` (centres undefined), for which the Potency result is “inactive”. Next, `CC(=O)NC(Cc1ccccc1)C(=O)O` (centres undefined): “inactive”; `Cc1ccc2c(Cl)cc(Cl)c(O)c2n1`: “inactive”; `CCCCN1CCCC1C(=O)Nc1c(C)cc(C)cc1C` (centres undefined): “inactive”. For `CN(C)CCN(Cc1cccs1)c1ccccn1` the value was “inactive”; for `CCCOc1ccc2nc(NC(=O)OC)[nH]c2c1`, “inactive”; for `O=C(O)C(=O)Nc1cccc(-c2nn[nH]n2)c1`, “inactive”.

The values above are taken from PubChem BioAssay (NCATS).
